The values that follow come from PubChem BioAssay.

Assay [1] is described as follows: compounds binding Alexa647 anti-His antibody – biochemical, small-molecule microarray, 635 nm fluorescence, artefact control for SMM control protein annotation, primary screen (AID 1128).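 Also: score merges feature fluorescence with signal-to-noise for each printed compound spot.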 Conditions: higher = more signal.
The subject of assay [2] is Human papillomavirus type 1a E7 protein (residues 1-88). In words: HPV1a E7 small-molecule binders, primary screen, biochemical, small-molecule microarray, residues 1-88, 635 nm (AID 1129). Conditions: small-molecule microarray binding, fluorescence 635 nm; higher = more signal.
Assay [3] concerns the target Focal adhesion kinase 1 (Homo sapiens) (UniProt Q05397). Nature of the assay: PTK2 protein binding on printed compound slides – biochemical, small-molecule microarray, 635/667 nm fluorescence, BSA, DTT, primary screen (AID 1130).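 Also: composite of spot emission at 667 nm and signal to noise over triplicate slides.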 Conditions: 635 nm fluorescence, higher = more signal.
Assay [4] concerns Fibrinogen (Alexa647-labelled). Nature of the assay: Alexa647-fibrinogen binding to printed small molecules – biochemical, small-molecule microarray, 635/667 nm fluorescence, artefact control for SMM control-protein annotation, profiling panel (AID 1131).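 Also: z-score merges 667 nm fluorescence with per-spot signal-to-noise over triplicate slides.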 Conditions: fibrinogen-A647 binding fluorescence, higher = more signal.
In assay [5] the target is Follistatin (Homo sapiens) (UniProt P19883). In words: FST protein binding to printed compounds – biochemical, small-molecule microarray, 635/667 nm fluorescence, primary screen (AID 1132). The following applies: 635 nm fluorescence, higher = more signal.
Follistatin (Homo sapiens), sequence (P19883 whole entry, looked up): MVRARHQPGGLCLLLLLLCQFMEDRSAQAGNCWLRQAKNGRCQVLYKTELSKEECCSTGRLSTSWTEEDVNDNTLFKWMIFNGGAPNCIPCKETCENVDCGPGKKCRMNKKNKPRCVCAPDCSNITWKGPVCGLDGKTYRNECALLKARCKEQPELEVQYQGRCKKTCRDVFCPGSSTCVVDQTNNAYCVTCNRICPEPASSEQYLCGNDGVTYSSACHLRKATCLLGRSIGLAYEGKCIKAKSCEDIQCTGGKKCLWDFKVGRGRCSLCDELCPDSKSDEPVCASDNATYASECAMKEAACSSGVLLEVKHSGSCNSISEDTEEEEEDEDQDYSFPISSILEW
In assay [6] the target is Fibroblast growth factor 2 (Homo sapiens) (UniProt P09038). In words: basic fibroblast growth factor binding to printed compounds – biochemical, small-molecule microarray, 635/667 nm fluorescence, primary screen (AID 1133). The following applies: FGF2, fluorescence 635/667, higher = more signal.
Fibroblast growth factor 2 (Homo sapiens), sequence (P09038 whole entry, looked up): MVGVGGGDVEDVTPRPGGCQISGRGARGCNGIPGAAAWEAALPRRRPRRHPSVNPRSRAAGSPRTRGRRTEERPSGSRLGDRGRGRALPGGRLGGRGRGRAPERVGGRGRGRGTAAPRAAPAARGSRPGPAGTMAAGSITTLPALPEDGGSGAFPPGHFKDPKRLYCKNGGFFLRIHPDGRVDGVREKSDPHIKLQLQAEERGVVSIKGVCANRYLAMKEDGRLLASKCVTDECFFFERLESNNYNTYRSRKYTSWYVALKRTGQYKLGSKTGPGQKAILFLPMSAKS
Assay [7] is described as follows: JC-1 mitochondrial potential readout, lung cancer cells – cell-based, A549, JC-1 fluorescence, basal, 24 h, 100 nL, profiling panel (AID 1138).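 Also: A549 lung adenocarcinoma cells under basal conditions with no added stimulus; test concentration not given here.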 The following applies: higher = more signal.
Another assay has as its system Lefty1. Nature of the assay: Lefty1 protein binding to printed compounds – biochemical, small-molecule microarray, 635/667 nm fluorescence, primary screen (AID 1139). The following applies: fluorescence 635/667, higher = more signal.
The subject of assay [8] is wheat germ agglutinin (Triticum aestivum), Alexa647-labelled. In words: Alexa647-WGA lectin binding to printed small molecules – biochemical, small-molecule microarray, 635/667 nm fluorescence, artefact control for SMM control-protein annotation, profiling panel (AID 1140).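 Also: score merges 667 nm feature emission with signal to noise over triplicate slides.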 The following applies: WGA-A647 binding, 635 nm fluorescence, higher = more signal.
Assay [9] addresses Luciferin 4-monooxygenase (Photinus pyralis) (UniProt P08659). In words: inhibition of purified Photinus pyralis luciferase – biochemical, luminescence, purified enzyme, 2006 set, primary screen (AID 1141).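 Also: cell-free assay with purified firefly luciferase at 100 ng per well in PBS; test concentration not given here.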 Conditions: purified firefly luciferase, SteadyGlo luminescence, 30 min; higher = more signal, called active from +8 up or from −8 down.
Assay [10] deals with Wnt5a (protein binding on small-molecule microarray). Nature of the assay: small molecules binding Wnt5a protein – biophysical, small-molecule microarray, 635/667 nm fluorescence, primary screen (AID 1142).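 Also: fluorescence read at 667 nm with signal to noise per printed feature.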 The following applies: 635 nm fluorescence, higher = more signal.
Assay [11] in a line: ATP-based viability of Huh7 replicon cells – cell-based, CellTiter-Glo luminescence, basal, 48 h, cytotoxicity control for HCV replication inhibitor project, primary screen (AID 1143).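 Also: Huh7 hepatoma cells carrying a hepatitis C replication reporter with no stimulus; test concentration not given here.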 The following applies: higher = more signal, called active from +8 up or from −8 down.
A short description of assay [12]: Pseudomonas biofilm growth suppression – PAO1 strain, BacTiter-Glo luminescence, LB-PBS, primary screen (AID 1144). Conditions: P. aeruginosa PAO1 biofilm, 12 h, higher = more signal.
Assay [13] is described as follows: basal CRE-LacZ reporter activity in PC12 – cell-based, unstimulated, primary screen (AID 1145). The following applies: no forskolin, luminescence, 4.5 h, higher = more signal, called active from +8 up or from −8 down.
Assay [14] is described as follows: forskolin-driven CRE-LacZ activity in PC12 – cell-based, CRE-LacZ reporter, forskolin-stimulated, primary screen (AID 1146).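 Also: PC12 cells with 6xCRE LacZ reporter stimulated by forskolin 10 µM; beta-galactosidase reporter signal reflecting CREB driven transcription.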 Conditions: luminescence, 4.5 h, higher = more signal, called active from +8 up or from −8 down.
For assay [15], the target named is Streptavidin (Streptomyces avidinii) (UniProt P22629). In words: compounds binding control protein streptavidin – biophysical, small-molecule microarray, 635/667 nm fluorescence, artefact control for SMM compound annotation, primary screen (AID 1147).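 Also: signal reflects streptavidin binding to arrayed compounds as a control protein.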 Conditions: higher = more signal.
Streptavidin (Streptomyces avidinii), sequence (P22629 whole entry, looked up): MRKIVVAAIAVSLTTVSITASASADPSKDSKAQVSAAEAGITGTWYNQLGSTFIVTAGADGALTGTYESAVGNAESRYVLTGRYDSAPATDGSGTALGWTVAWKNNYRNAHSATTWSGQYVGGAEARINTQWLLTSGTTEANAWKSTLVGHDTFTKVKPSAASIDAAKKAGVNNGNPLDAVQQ
Assay [16] can be described thus: probe aInhba binding on compound microarray – biochemical, small-molecule microarray, 635/667 nm fluorescence, primary screen (AID 1148).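 Also: score merges 667nm spot fluorescence with signal-to-noise for antibody binding to printed compounds.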 The following applies: higher = more signal.
The target of assay [17] is Torsin-1A (Homo sapiens) (UniProt O14656). Nature of the assay: TOR1A wild-type binding on microarray – cell lysate, small-molecule microarray, lysate, 635/667 nm, primary screen (AID 1149). Conditions: COS7 hTOR1A-WT lysate, 635 nm fluorescence, higher = more signal.
Torsin-1A (Homo sapiens), sequence (O14656 whole entry, looked up): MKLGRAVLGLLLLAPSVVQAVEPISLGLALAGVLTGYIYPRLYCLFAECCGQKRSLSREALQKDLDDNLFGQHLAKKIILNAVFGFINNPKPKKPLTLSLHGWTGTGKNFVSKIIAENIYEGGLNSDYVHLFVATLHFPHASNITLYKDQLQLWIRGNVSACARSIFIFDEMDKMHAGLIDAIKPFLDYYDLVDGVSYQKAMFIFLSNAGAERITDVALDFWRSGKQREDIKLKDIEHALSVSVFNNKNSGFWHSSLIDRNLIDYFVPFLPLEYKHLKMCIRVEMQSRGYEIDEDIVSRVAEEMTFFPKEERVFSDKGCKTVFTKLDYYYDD
Assay [18] shares this target. Nature of the assay: torsin A mutant lysate binding on microarrays – cell lysate, small-molecule microarray, COS7 lysate, 635/667 nm fluorescence, primary screen (AID 1150).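 Also: score pools 667 nm emission and signal to noise measuring lysate protein binding.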 The following applies: COS7 hTOR1A mutant lysate, 635 nm fluorescence, higher = more signal.
Assay [19] relates to Sonic hedgehog protein (Shh). Nature of the assay: Sonic hedgehog microarray binding compounds – biochemical, small-molecule microarray, 635/667 nm fluorescence, primary screen (AID 1151).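 Also: Shh protein binding to compounds spotted on small-molecule microarray slides; score combines spot fluorescence intensity with signal-to-noise across triplicate slides.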 Conditions: 635 nm fluorescence, higher = more signal.

Molecules are shown by their SMILES. “And” between values parts separate entries of the source, which are not always exact repeats. Equal values may be shown once. The source holds several records for some structures; these can differ, active in one and inactive in another. The source made the active and inactive calls. Unless noted, no rule for the calls is given here.

Focal adhesion kinase 1 (Homo sapiens), sequence (Q05397 whole entry, looked up): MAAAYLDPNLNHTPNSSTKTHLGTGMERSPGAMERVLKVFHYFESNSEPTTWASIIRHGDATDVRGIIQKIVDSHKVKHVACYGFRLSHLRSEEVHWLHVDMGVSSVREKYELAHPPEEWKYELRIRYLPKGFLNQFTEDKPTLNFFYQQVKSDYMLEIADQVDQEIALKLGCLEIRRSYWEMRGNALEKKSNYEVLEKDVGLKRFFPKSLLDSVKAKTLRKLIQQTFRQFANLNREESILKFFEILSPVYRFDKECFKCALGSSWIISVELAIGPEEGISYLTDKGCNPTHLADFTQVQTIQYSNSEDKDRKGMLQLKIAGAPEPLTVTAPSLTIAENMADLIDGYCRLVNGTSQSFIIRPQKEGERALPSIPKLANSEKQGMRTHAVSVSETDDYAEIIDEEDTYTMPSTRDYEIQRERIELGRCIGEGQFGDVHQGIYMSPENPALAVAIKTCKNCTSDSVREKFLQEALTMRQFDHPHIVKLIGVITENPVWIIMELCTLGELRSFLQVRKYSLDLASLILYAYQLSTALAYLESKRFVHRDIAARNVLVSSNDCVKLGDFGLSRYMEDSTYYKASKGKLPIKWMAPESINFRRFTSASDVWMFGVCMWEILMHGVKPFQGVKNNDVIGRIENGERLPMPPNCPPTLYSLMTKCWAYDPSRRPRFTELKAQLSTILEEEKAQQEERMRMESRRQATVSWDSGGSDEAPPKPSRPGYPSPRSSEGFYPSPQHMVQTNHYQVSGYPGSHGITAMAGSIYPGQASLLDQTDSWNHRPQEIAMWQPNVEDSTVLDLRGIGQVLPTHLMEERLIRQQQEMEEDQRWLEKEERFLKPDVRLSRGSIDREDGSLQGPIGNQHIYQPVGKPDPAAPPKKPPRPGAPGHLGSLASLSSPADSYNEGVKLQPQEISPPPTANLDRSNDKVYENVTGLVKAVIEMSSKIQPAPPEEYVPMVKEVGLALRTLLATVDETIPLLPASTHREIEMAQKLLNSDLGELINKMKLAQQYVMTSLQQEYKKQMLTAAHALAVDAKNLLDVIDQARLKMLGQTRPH
Luciferin 4-monooxygenase (Photinus pyralis), sequence (P08659 whole entry, looked up): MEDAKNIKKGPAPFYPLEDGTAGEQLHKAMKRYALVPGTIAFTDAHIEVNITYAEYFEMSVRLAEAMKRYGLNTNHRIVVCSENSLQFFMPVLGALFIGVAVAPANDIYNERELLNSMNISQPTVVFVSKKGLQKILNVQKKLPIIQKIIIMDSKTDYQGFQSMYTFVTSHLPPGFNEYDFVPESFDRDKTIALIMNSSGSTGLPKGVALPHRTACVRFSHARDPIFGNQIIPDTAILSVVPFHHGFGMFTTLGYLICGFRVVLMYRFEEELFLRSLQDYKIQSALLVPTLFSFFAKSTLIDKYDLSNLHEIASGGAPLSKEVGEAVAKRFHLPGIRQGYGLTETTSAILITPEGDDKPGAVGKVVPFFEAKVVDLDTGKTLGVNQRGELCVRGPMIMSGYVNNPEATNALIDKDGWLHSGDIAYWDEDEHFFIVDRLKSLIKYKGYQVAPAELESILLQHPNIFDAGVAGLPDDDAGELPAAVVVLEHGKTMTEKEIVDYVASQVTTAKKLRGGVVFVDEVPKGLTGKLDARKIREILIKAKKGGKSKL

On to `C=C[C@@H](C)[C@@H](O)c1ccc(OCCO)cc1`, for which the composite z-score in assay [1] was -0.641 and -0.244; in [2] it was -0.66 and -0.875; in [3], -0.467 and -1.08; in [4] it was -1.87 and -1.43; in [5], -1.14 and -0.506; in [6] it was -2.62 and -0.83. In addition, the composite z-score was -1.33 and -1.19 with Lefty1; -0.616 and -0.2 in assay [8]; -1.29 and -1.06 in assay [10]; -1.1 and -0.908 in [15]; -0.312 and -0.213 in [16]; -3.3 and -3.39 with Torsin-1A (Homo sapiens) [17]. Further, the composite z-score with Torsin-1A (Homo sapiens) [18] is -2.66 and -2.95; in assay [19], -1.39 and 0.319. Also, the z-score is -0.0607 and 0.803 in [7]; -5.97 (inactive) and -7.19 (inactive) in assay [9]; -0.295 (inactive) and -0.245 (inactive) in [11]; -0.828 (inactive) and -0.12 (inactive) in assay [12]; 0.105 (inactive) and 1.46 (inactive) in assay [13]; -0.466 (inactive) and -0.637 (inactive) in assay [14].
Regarding `C[N+](C)(C)CCCCNC(=O)[C@@H]1C[C@@H]2C(=O)N[C@@H](CCCC[N+](C)(C)C)C(=O)N2[C@@H]1c1cccc(OCCO)c1`, the composite z-score in assay [1] is 2.73 and 2.55; in assay [2], 0.905 and -0.426; in [3] it was -0.791 and -0.306; in [4], -0.355 and 0.553; in assay [5], 1.54 and 1.48; in assay [6], 1.94 and 1.9. Moreover, the composite z-score was 1.73 and 1.55 with Lefty1; 0.284 and 0.68 in [8]; 1.07 and 0.542 in assay [10]; 0.0255 and -0.695 in [15]; -0.05 and -0.0413 in assay [16]; 2.06 and 0.536 with Torsin-1A (Homo sapiens) [17]. Moreover, the composite z-score with Torsin-1A (Homo sapiens) [18] is 2.17 and 1.72; in assay [19] it was 2.31 and 2.25. The z-score in assay [7] was 0.725 and 1.07; in [9], -1.56 (inactive) and -1.48 (inactive); in [11] it was -0.219 (inactive) and 0.0262 (inactive); in [12] it was 0.78 (inactive) and -0.351 (inactive); in [13], -0.264 (inactive) and 0.692 (inactive); in [14], -1.09 (inactive) and -0.277 (inactive).
With `COC(=O)[C@@]1(Cc2ccc(OC)cc2)[C@H]2c3cc(C(=O)N(C)C)n(Cc4ccc(O)c(OC)c4)c3C[C@H]2CN1C(=O)c1ccccc1`, the composite z-score is 1.8 and 2.3 in assay [1]; 1.24 and 1.21 in assay [2]; 0.529 and 0.379 in assay [3]; 0.0218 and 0.962 in assay [4]; 0.231 and 0.715 in [5]; -0.913 and -0.134 in assay [6]. In addition, the composite z-score in the assay on Lefty1 was -0.268 and -0.542; in assay [8], 1.39 and 0.989; in [10], 0.0905 and 0.294; in assay [15] it was 1.09 and 0.758; in assay [16] it was 0.293 and 0.714; in the assay with Torsin-1A (Homo sapiens) [17], 0.934 and 0.0765. The composite z-score with Torsin-1A (Homo sapiens) [18] was 0.692 and 0.318; in assay [19] it was 1.02 and -0.291. Further, the z-score in [7] is 1.73 and 1.22; in [9] it was 1.75 (inactive) and 1.08 (inactive); in assay [11], -1.03 (inactive) and -2.86 (inactive); in assay [12], 0.209 (inactive) and 0.769 (inactive); in [13] it was 0.583 (inactive) and 0.197 (inactive); in assay [14], 0.217 (inactive) and -0.742 (inactive).
In the case of `CCOC(=O)C[C@H]1[C@H](OC(=O)c2ccccc2-c2ccccc2)[C@@H](NC(=O)c2ccccc2)c2cc(OCCCO)ccc2N1C(=O)c1ccc2ccccc2n1`, the composite z-score is 0.861 and 1.4 in assay [1]; 0.547 and 0.311 in assay [2]; -0.0011 and 0.466 in assay [3]; 0.0271 and 0.432 in assay [4]; 0.41 and 1.12 in assay [5]; 0.566 and 0.845 in assay [6]. For the same compound, the composite z-score with Lefty1 is 0.513 and 0.934; in assay [8], 0.692 and 0.31; in [10] it was 0.103 and 0.147; in assay [15], -0.0119 and 1.12; in assay [16] it was 0.216 and 0.0047; in the assay with Torsin-1A (Homo sapiens) [17], 0.144 and 0.158. Further, the composite z-score with Torsin-1A (Homo sapiens) [18] is 0.0956 and 0.344; in assay [19], 0.502 and 1.8. The z-score in assay [7] is 1.1 and 0.202; in assay [9], -0.233 (inactive) and -0.818 (inactive); in assay [11], -0.616 (inactive) and 0.662 (inactive); in [12], 0.559 (inactive) and 0.171 (inactive); in [13], 9.27 (active) and -0.23 (inactive); in [14] it was 0.158 (inactive) and -0.583 (inactive).
